Measurements published in the supplement of paper PMC12350171.
Structures can show the parent of a compound that is named as a salt.

Assays:
Assay in all cases: growth AUC normalised to DMSO control (median) (fraction of control); higher = less growth inhibition, active = hit call of the paper
Settings in all cases: 20 µM;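 active = normalised median growth AUC below 0.1 of DMSO control; inactive = AUC 0.1 or higher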
[1] = tested on: P. vulgatus RND KO
Outline: (§1)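 Each strain went through two overnight passages under anaerobic conditions before growth in mGAM in 96-well plates, starting at OD578 0.01, with each compound from the approved-drug library at 20 μM and 1% DMSO. Inside an anaerobic incubator, OD578 was recorded every hour for 24 h. Growth curves were cut off at entry into stationary phase, and the area under the curve was calculated by the trapezoidal rule and normalised to vehicle wells on the same plate. Reported values are medians of three biological replicates.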

[2] = tested on: P. vulgatus WT
Outline: as §1

[3] = tested on: S. enterica typhimurium WT
Outline: as §1

[4] = tested on: S. enterica typhimurium tolC KO
Outline: as §1
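Further: active when median AUC fell below 0.1.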

Compound | growth AUC normalised to DMSO control [1] | growth AUC normalised to DMSO control [2] | growth AUC normalised to DMSO control [3] | growth AUC normalised to DMSO control [4]
NS(=O)(=O)c1cc2c(cc1Cl)NC(Cc1ccccc1)NS2(=O)=O (stereo not given) [Benzylhydrochlorothiazide] | 1.08 (inactive) | 1.1 (inactive) | 1 (inactive) | 0.994 (inactive)
CN1c2cc(O)c(N=NC(N)=O)cc2CC1S(=O)(=O)O (stereo not given) [Carbazochrome sodium sulfonate] | 1.01 (inactive) | 1 (inactive) | 1 (inactive) | 0.993 (inactive)
Cc1c(O)cccc1C(=O)N[C@@H](CSc1ccccc1)[C@H](O)CN1C[C@H]2CCCC[C@H]2C[C@H]1C(=O)NC(C)(C)C [Nelfinavir mesylate] | 0.912 (inactive) | 0.954 (inactive) | 1 (inactive) | 0.962 (inactive)
CC1(C)S[C@@H]2[C@H](NC(=O)[C@H](N)c3ccccc3)C(=O)N2[C@H]1C(=O)OC1OC(=O)c2ccccc21 (stereo not given in full) [Talampicillin hydrochloride] | 0.00561 (active) | 0.00787 (active) | 0.00491 (active) | 0.00469 (active)
C[C@@H]1C[C@H]2[C@@H]3C[C@H](F)C4=CC(=O)C=C[C@]4(C)[C@@]3(F)[C@@H](O)C[C@]2(C)[C@@]1(O)C(=O)COC(=O)C(C)(C)C [Flumethasone pivalate] | 0.995 (inactive) | 1 (inactive) | 0.999 (inactive) | 1 (inactive)
COc1cc2c(cc1OC)CC(=O)N(CCCN(C)C[C@H]1Cc3cc(OC)c(OC)cc31)CC2 [Ivabradine hydrochloride] | 1 (inactive) | 0.997 (inactive) | 1.01 (inactive) | 0.965 (inactive)
COc1ccc2cc1Oc1ccc(cc1)C[C@H]1c3c(cc4c(c3Oc3cc5c(cc3OC)CCN(C)[C@@H]5C2)OCO4)CCN1C [Cepharanthine] | 0.999 (inactive) | 0.973 (inactive) | 1.02 (inactive) | 0.998 (inactive)
OCCN1CCN(CC/C=C2/c3ccccc3Sc3ccc(C(F)(F)F)cc32)CC1 [Flupentixol dihydrochloride cis-(Z)] | 0.946 (inactive) | 0.997 (inactive) | 1.01 (inactive) | 0.828 (inactive)
O=C(O)c1cc(=O)c2ccccc2o1 [Chromocarb] | 0.981 (inactive) | 1 (inactive) | 0.998 (inactive) | 1 (inactive)
CCOC(=O)Nc1ccc(NCc2ccc(F)cc2)nc1N [Flupirtine] | 1.08 (inactive) | 1.05 (inactive) | 1 (inactive) | 0.979 (inactive)
CCOC(=O)C1=C[C@@H](OC(CC)CC)[C@H](NC(C)=O)[C@@H](N)C1 [Oseltamivir phosphate] | 1.08 (inactive) | 1.05 (inactive) | 0.996 (inactive) | 0.984 (inactive)
CC(=O)Nc1ccc(OC(=O)c2ccccc2O)cc1 [Acetaminosalol] | 0.959 (inactive) | 0.964 (inactive) | 1 (inactive) | 0.937 (inactive)
CC(C)CN(C[C@@H](O)[C@H](Cc1ccccc1)NC(=O)O[C@H]1CCOC1)S(=O)(=O)c1ccc(N)cc1 [Amprenavir] | 1.01 (inactive) | 1.06 (inactive) | 0.995 (inactive) | 0.995 (inactive)
CC(C)c1nc(CN(C)C(=O)N[C@H](C(=O)N[C@@H](Cc2ccccc2)C[C@H](O)[C@H](Cc2ccccc2)NC(=O)OCc2cncs2)C(C)C)cs1 [Ritonavir] | 1.04 (inactive) | 1.04 (inactive) | 0.998 (inactive) | 0.97 (inactive)
Oc1ccc(C2CNCCc3c2cc(O)c(O)c3Cl)cc1 (stereo not given) [Fenoldopam] | 0.995 (inactive) | 0.992 (inactive) | 0.985 (inactive) | 0.978 (inactive)
CC(=O)OC(C)OC(=O)C(C)c1ccc(-c2ccccc2)c(F)c1 (stereo not given) [Flurbiprofen axetil] | 1.09 (inactive) | 1.1 (inactive) | 1.01 (inactive) | 0.856 (inactive)
N[C@@H](Cc1c[nH]c2ccccc12)C(=O)O [L-Tryptophan] | 1 (inactive) | 1.03 (inactive) | 0.994 (inactive) | 0.989 (inactive)
CC1(C)S[C@@H]2[C@H](NC(=O)C(c3ccccc3)S(=O)(=O)O)C(=O)N2[C@H]1C(=O)O (stereo not given in full) [Sulbenicillin sodium salt] | 0.00728 (active) | 0.00538 (active) | 0.116 (inactive) | 0.00823 (active)
Cc1nc(=O)c2cc(CN(C)c3ccc(C(=O)N[C@@H](CCC(=O)O)C(=O)O)s3)ccc2[nH]1 [Raltitrexed] | 1.04 (inactive) | 0.997 (inactive) | 1 (inactive) | 0.991 (inactive)
CCC(C)(C)c1ccc(CC(C)CN2C[C@@H](C)O[C@@H](C)C2)cc1 (stereo not given in full) [Amorolfine hydrochloride] | 1.01 (inactive) | 1.03 (inactive) | 1.01 (inactive) | 0.963 (inactive)
CCC[C@@H]1C[C@@H](C(=O)N[C@@H]([C@H]2O[C@H](SC)[C@H](OP(=O)(O)O)[C@@H](O)[C@H]2O)[C@H](C)Cl)N(C)C1 [Clindamycin Phosphate] | 0.844 (inactive) | 0.895 (inactive) | 1 (inactive) | 0.961 (inactive)
CN(C/C=C/C#CC(C)(C)C)Cc1cccc2ccccc12 [Terbinafine] | 1.01 (inactive) | 0.998 (inactive) | 1.01 (inactive) | 0.928 (inactive)
CCCCc1oc2ccc(NS(C)(=O)=O)cc2c1C(=O)c1ccc(OCCCN(CCCC)CCCC)cc1 [Dronedarone hydrochloride] | 1.01 (inactive) | 1.03 (inactive) | 1 (inactive) | 1 (inactive)
CC(=O)Nc1ccc(CC(=O)O)cc1 [Actarit] | 0.953 (inactive) | 1.01 (inactive) | 1 (inactive) | 0.991 (inactive)
CCN1CCN(c2cc3c(cc2F)c(=O)c(C(=O)O)cn3C2CC2)CC1 [Enrofloxacin] | 0.0121 (active) | 0.0049 (active) | 0.00541 (active) | 0.00221 (active)
Cn1c([N+](=O)[O-])cnc1COC(N)=O [Ronidazole] | 0.0102 (active) | 0.00777 (active) | 0.999 (inactive) | 0.923 (inactive)
COC(=O)C1=C(C)NC(C)=C(C(=O)O[C@H]2CCN(Cc3ccccc3)C2)[C@H]1c1cccc([N+](=O)[O-])c1 [Barnidipine Hydrochloride] | 1.1 (inactive) | 1.11 (inactive) | 0.998 (inactive) | 0.961 (inactive)
O=C(c1cc(O)c(O)c(O)c1)c1ccc(O)c(O)c1O [Exifone] | 0.975 (inactive) | 0.993 (inactive) | 0.986 (inactive) | 0.995 (inactive)
CCCSS/C(CCO)=C(/C)N(C=O)Cc1cnc(C)nc1N [Prosultiamine] | 1.09 (inactive) | 1.06 (inactive) | 0.997 (inactive) | 1.02 (inactive)
CC(C)(CO)[C@@H](O)C(=O)NCCC(=O)NCCSSCCNC(=O)CCNC(=O)[C@H](O)C(C)(C)CO [D-Pantethine] | 1.01 (inactive) | 1.01 (inactive) | 1 (inactive) | 1 (inactive)
